Assay results published in PubChem BioAssay AID493012 (Sanford-Burnham Center for Chemical Genomics, 2011).
In all, about 330,000 compounds went through this assay and about 930 (0.28%) were called active. The sample as a whole holds a higher share of actives than the screen did. A number with no mark means an inactive call.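 The calls were made as follows: active = inhibition of at least 40% at 20 µM, with no more than 30% in the related APOBEC3A deaminase screen; inactive = the rest.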

Each compound was assayed against DNA dC->dU-editing enzyme APOBEC-3G (Homo sapiens) (UniProt Q9HC16) (assay: inhibition of human A3G ssDNA deamination – biochemical, fluorescence, single-stranded DNA substrate, uHTS, primary screen (AID 493012;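 also: plate controls were DMSO wells with A3G for no effect and wells lacking A3G enzyme for full effect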)). Settings: recombinant A3G, ssDNA deamination FAM/TAMRA fluorescence; at 20 µM; active compounds read high.
Chain of DNA dC->dU-editing enzyme APOBEC-3G (Homo sapiens) (Q9HC16 whole entry, looked up): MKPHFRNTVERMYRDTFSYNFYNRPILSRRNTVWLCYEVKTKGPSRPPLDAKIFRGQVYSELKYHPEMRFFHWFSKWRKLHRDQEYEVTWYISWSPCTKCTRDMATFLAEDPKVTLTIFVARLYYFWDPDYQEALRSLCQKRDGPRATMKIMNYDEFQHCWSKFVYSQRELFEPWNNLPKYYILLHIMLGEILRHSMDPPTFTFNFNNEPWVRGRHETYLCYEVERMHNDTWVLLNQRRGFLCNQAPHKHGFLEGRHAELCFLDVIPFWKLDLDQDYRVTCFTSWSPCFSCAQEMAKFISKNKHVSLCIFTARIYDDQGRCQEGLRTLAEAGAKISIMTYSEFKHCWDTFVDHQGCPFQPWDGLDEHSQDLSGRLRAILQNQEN

Row | Structure (SMILES) | inhibition
1 | Cc1ccc(S(=O)(=O)N2CCC(Oc3ccc(-n4cnnn4)cc3)CC2)cc1 | -1.49%
2 | O=c1[nH]c2ccccc2n2c(-c3ccccc3)nnc12 | 83.4% (active)
3 | S=c1[nH]nc(-c2ccco2)n1/N=C/c1ccc(Br)s1 | 17%
4 | O=C(CSc1ncccn1)NCCc1ccccc1 | -0.062%
5 | C/C=C(/C)C(=O)Nc1cccc(C2=NOC3(C2)C[C@@H](C(N)=O)N(C(=O)C2(C)CC2)C3)c1 (stereo partly specified) | -16%
6 | Cc1ccc(NC(=O)C2CCN(S(=O)(=O)c3ccc4c(c3)NC(=O)CO4)CC2)cc1C | -9.26%
7 | CC1c2nc3ccccc3n2C(CC(=O)NCCCN2CCOCC2)C(=O)N1Cc1ccccc1 (stereo unspecified) | -9.69%
8 | O=C(NCC1CCCCC1)c1cc(S(=O)(=O)N2CCCCC2)ccc1N1CCOCC1 | -1.87%
9 | Cc1nc(Cl)c(C#N)c2c1CCCC2 | -4.63%
10 | COc1cccc(OCc2nnc3n2N=C(c2ccccc2)C(CC(=O)O)S3)c1 (stereo unspecified) | -9.67%
11 | CCCc1nc2c(c(=O)c3ccccc3n2C)c(=O)n1C1CCCCCC1 | 2.29%
12 | Cc1ncn(C23CC4CC(CC(O)(C4)C2)C3)n1 | -4.67%
13 | O=C(Nc1ccncc1)Nc1ccc(F)cc1 | -2.01%
14 | O=c1c2ccccc2oc2nc(C3CCCCC3)n(Cc3ccco3)c(=O)c12 | -6.57%
15 | S=c1[nH]nc(-c2cc(-c3ccsc3)n[nH]2)n1-c1ccccc1 | 20.5%
16 | CCOC(=O)c1cnc(Nc2nc3ccccc3o2)nc1CSC(=S)N1CCCCC1 | -3.98%
17 | COc1ccc(N2C(=O)CC(Sc3n[nH]c(-c4ccc(C)cc4)n3)C2=O)cc1 (stereo unspecified) | 41.5% (active)
18 | CC(C)CCNC(=O)C1CCC(CNc2c(N3CCC(C)CC3)c(=O)c2=O)CC1 (stereo unspecified) | -1.82%
19 | COc1ccccc1/C=C/C=N/n1c(-c2ccc(Cl)cc2Cl)n[nH]c1=S | -7.26%
20 | CCn1c(CSCc2c(Cl)cccc2Cl)n[nH]c1=S | 11.9%
21 | Brc1ccc(C2CC(c3ccccc3)=Nc3ccccc3N2)cc1 (stereo unspecified) | -3.13%
22 | CCC(=O)Nc1ccccc1C(=O)N1CCN(Cc2ccccc2)CC1 | -6.48%
23 | S=c1[nH]nc(-c2ccc(Cl)cc2)n1CC1CCCO1 (stereo unspecified) | 43.8% (active)
24 | CCC(=O)N(C)C(c1ccccc1Cl)c1nnnn1-c1c(C)cccc1C (stereo unspecified) | -7.17%
25 | COc1ccc(OCc2nnc3n2N=C(c2ccccc2)C(CC(=O)O)S3)cc1 (stereo unspecified) | 65.2% (active)
26 | CCOC(=O)C1=C(C)Nc2sc(C(=O)c3ccc(Br)cc3)c(N)c2C1c1ccc(C(=O)OC)cc1 (stereo unspecified) | -6.26%
